# Screens deposited in PubChem BioAssay by several laboratories.
# MEKK2 mut-MEK5 = signal of MEK5 binding to mutant human MEKK2 PB1 domain | bead flow cytometry, Alexa488-MEK5 binding to MEKK2 mutant | percent response, % at 10 µM | 0.35% of 290,000 active | AID 1530; in the data active means percent response above about 24%, passing the limit was not always enough
# MEKK3 PB1 HTS = MEKK3-MEK5 PB1 interaction, increase or decrease; AID 1529; binding response (% of control), % at 10 µM; 1.4% of 290,000 active; bead-based flow cytometry, Alexa488-MEK5 binding to MEKK3; actives lie on both sides; 0 = blocked by unlabeled MEK5, 100 = vehicle; Q99759;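 active means binding response more than 3 SD above or below the average of its plate-row segment, actives on both sides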;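 further: Alexa488 bead fluorescence after subtracting the streptavidin-only scavenger bead signal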
# Target sequence (Q99759 whole entry, looked up): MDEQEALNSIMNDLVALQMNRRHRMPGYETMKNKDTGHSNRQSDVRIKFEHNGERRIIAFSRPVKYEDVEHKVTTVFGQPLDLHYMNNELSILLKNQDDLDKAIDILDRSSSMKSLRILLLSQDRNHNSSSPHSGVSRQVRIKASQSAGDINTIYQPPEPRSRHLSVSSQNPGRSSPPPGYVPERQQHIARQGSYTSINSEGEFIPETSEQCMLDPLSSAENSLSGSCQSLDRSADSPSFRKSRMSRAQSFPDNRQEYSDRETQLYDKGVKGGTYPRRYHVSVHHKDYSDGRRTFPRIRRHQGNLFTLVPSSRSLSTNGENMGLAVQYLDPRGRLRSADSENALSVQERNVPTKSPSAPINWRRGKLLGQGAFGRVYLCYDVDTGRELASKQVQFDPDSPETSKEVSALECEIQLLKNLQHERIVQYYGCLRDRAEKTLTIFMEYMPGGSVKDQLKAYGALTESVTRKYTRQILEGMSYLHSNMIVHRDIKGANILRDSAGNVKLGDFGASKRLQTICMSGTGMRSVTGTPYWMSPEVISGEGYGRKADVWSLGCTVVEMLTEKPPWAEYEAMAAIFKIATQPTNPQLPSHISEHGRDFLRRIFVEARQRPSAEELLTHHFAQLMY
# Pf gametocyte = P. falciparum stage V gametocyte viability inhibition | P. falciparum stage V gametocytes, ATP luminescence, 24 h | inhibition, % at 10.9 µM | 0.065% of 150,000 active;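 active means inhibition above the mean plus 3 SD of compounds within the control limits, set per campaign, cut at about 38% in these data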;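 further: 0% = DMSO wells and 100% = medium only without gametocytes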
# MEKK2 WT-MEK5 = raises or lowers MEK5 binding to wildtype human MEKK2 PB1 domain | bead flow cytometry, Alexa488-MEK5 binding to MEKK2 WT; actives lie on both sides | binding response (% of control), % at 10 µM | 1.1% of 290,000 active | AID 1531; in the data active means binding response below about 67% or above about 130%
# Arbovirus anti = arbovirus infection inhibition; arbovirus infection cell-based antiviral screen; inhibition, % at 10 µM; 0.37% of 200,000 active; AID 1251; in the data active means inhibition above about 30%
# MEKK2wt confirm = raises or lowers MEK5 binding to wildtype human MEKK2, retest; shares compounds with MEKK3 PB1 HTS; bead flow cytometry, Alexa488-MEK5 binding to MEKK2 WT; actives lie on both sides; binding response (% of control), % at 10 µM; 2.4% of 5,900 active; in the data active means binding response below about 16% or above about 210%; inactive means in between
# MEKK2mut confirm = signal of MEK5 binding to mutant human MEKK2, retest; percent response, % at 10 µM; AID 1893; 2% of 5,900 active; bead flow cytometry, Alexa488-MEK5 binding to MEKK2 mutant; shares compounds with MEKK3 PB1 HTS; in the data active means percent response mostly above about 71%, no sharp cut-off; inactive means mostly below about 38%;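 further: higher means compound restores mutant binding toward wildtype level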
# MEKK3 confirm = MEKK3-MEK5 PB1 inhibition, single concentration confirmation; bead flow cytometry, Alexa488-MEK5 binding to MEKK3; hits give low values; AID 1894; binding response (% of control), % at 10 µM; shares compounds with MEKK3 PB1 HTS; 1.8% of 5,900 active;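 active means binding response below 72% of control, or above a set upper limit, though filed actives all read lower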;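 further: 100% = DMSO only wells and 0% = binding blocked by excess unlabeled MEK5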
# * = called active by the depositor; · = no result given; [ ] = dose if it differs, or a comment. A selection: hits, their analogues and other compounds. The true share with any hit is near 2.4%.
SMILES,MEKK2 mut-MEK5,MEKK3 PB1 HTS,Pf gametocyte,MEKK2 WT-MEK5,Arbovirus anti,MEKK2wt confirm,MEKK2mut confirm,MEKK3 confirm
CCC(C)c1ccccc1NC(=O)C(C)N(C)Cc1cccc(OC)c1 (centres undefined),-2,106,11,100,-4,·,·,·
CCN1/C(=N\N)c2cccc3cccc1c23,-11,58*[inhibitor],4,-8.0*,1,64,-11,77
COc1ccc(CN2CCN(C(=O)C3CCN(S(=O)(=O)c4cccs4)CC3)CC2)c(OC)c1OC,-47,1.0*[inhibitor],·,1.0*[inhibitor],14,103,4,102
Cc1cc(C)c2c(NC(=S)NC(=O)c3ccccc3)n[nH]c2n1,-18,42*[inhibitor],-6,51,5,101,8,104
CCN(CC(O)CON=C1c2ccccc2-c2ccccc21)S(=O)(=O)c1ccc(Cl)cc1 (centres undefined),-1,107,6,102,-14,·,·,·
N#CCCn1cc(CNCc2ccccc2)c(-c2cccc([N+](=O)[O-])c2)n1,23,105,·,160*,-5,144,21,99
COc1ccc(OCC(=O)Nc2ccccc2OC(F)F)cc1,19,122*,5,123,-9,99,-2,97
COCCN(Cc1ccccc1)C(=S)Nc1ccc(Cl)cc1,-7,109,-37,101,4,·,·,·
CCOC(=O)CC1C(=O)NCCN1C1CCCC1 (centres undefined),-7,98,-69,96,-6,·,·,·
CCCCC(CC(O)COCCC)c1n[nH]c(=S)n1-c1ccccc1 (centres undefined),-1,128*,22,106,7,106,5,101
COC(=O)CC1C(=O)NCCN1C(=O)Nc1ccc(Cl)cc1 (centres undefined),-38,95,·,2.0*[inhibitor],-2,97,1,107
O=S(=O)(NC1CCCC1)c1ccc(S(=O)(=O)N(Cc2cccs2)CC2CCCO2)cc1 (centres undefined),-31,1.0*[inhibitor],8,-2.0*[inhibitor],-6,102,4,105
COc1ccc2c(c1)CCc1cn3nc(C)cc3nc1-2,-90,8.0*[inhibitor],-7,104,-7,96,-1,100
CN(C)c1ccc(C2/C(=C(/O)c3ccccc3)C(=O)C(=O)N2CCCC(=O)O)cc1 (centres undefined),-3,107,-6,105,·,·,·,·
Cc1cc(C)cc(NC(=O)CSc2ccc(-c3ccco3)nn2)c1,27,109,-13,115,-5,·,·,·
N#C/C(=C\c1cccnc1)C(=O)Nc1ccc(S(N)(=O)=O)cc1,3,100,·,100,·,·,·,·
CCCCOc1ccc(S(=O)(=O)Nc2cccnc2)cc1,-23,1.0*[inhibitor],·,-8.0*[inhibitor],5,100,-3,99
CCOC(=O)Cc1csc(NC(=O)/C=C/c2cccc(Br)c2)n1,-17,44*[inhibitor],-13,47*[inhibitor],8,101,-3,101
COc1cc(NC(=O)CN(C)Cc2ccc(OC(F)F)cc2)c(C)cc1[N+](=O)[O-],4,100,·,99,14,·,·,·
CCCCCC(=O)NC(NC(=S)Nc1ccc(S(N)(=O)=O)cc1)C(Cl)(Cl)Cl (centres undefined),5,104,·,102,14,·,·,·
Cn1c(=O)c(/C=C/c2ccc(F)cc2)nc2ccccc21,-10,81,6,55*[inhibitor],-4,78,-7,97
CCOc1cc(CNCCc2ccc(S(N)(=O)=O)cc2)cc(Cl)c1OCc1ccccc1,36*,105,·,206*,-32,130,16,103
CNC[C@H](CC1CCCCC1)NC[C@H](Cc1ccccc1)NCCC12CC3CC(CC(C3)C1)C2,70*,109,-4,278*,·,265*,126*,115
O=C(Nc1ccc([N+](=O)[O-])cc1)c1cc(Cl)sc1Cl,-2,103,·,103,·,·,·,·
Cn1cc([N+](=O)[O-])c(C(=O)N2CCN(Cc3ccc4c(c3)OCO4)CC2)n1,2,102,·,103,·,·,·,·
CCCCCSc1nnc(-c2ccccc2NC(C)=O)c(=O)[nH]1,3,102,-7,98,-7,·,·,·
COc1cccc(C(=O)NCC2CCCN(C(=O)c3ccc(C=O)cc3)C2)c1OC (centres undefined),2,97,·,104,·,·,·,·
